From PubChem BioAssay AID449762 (Southern Research Specialized Biocontainment Screening …, 2010)
Values joined by “and” are separate entries in the source; they are usually repeats but may differ in a detail not shown here. Equal values may be shown once. Among all 330,000 compounds or so, about 1,900 (0.58%) were called active. Roughly 4% stayed inconclusive and do not appear here. Cut-off read from the data, not from the text of the source: inconclusive = inhibition above about 70% without an active follow-up result; inactive = below that. Only a sample is shown. Measured potencies and affinities stand elsewhere.

experiment: M. tuberculosis growth inhibition, HTS (AID 449762);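 note: bacterial growth assessed after seven days of incubation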; conditions: M. tuberculosis H37Rv growth inhibition, 7H9 media; at 25 µM; stronger effect = higher value

| Compound | inhibition |
| --- | --- |
| C=CCN(CC=C)C(=O)C[n+]1ccc(C(N)=O)cc1 | 6.91% (inactive) |
| COCCN1C(=O)C(=O)/C(=C(/O)c2ccc(S(=O)(=O)N3CCCCC3)cc2)C1c1ccc(O)c(OC)c1 (stereo not drawn) | -2.3% (inactive) |
| CN(c1ccccc1)S(=O)(=O)c1cccc(NC(=O)CSc2nnc(N)s2)c1 | 3.34% (inactive) |
| O=C1Nc2ccc(Br)cc2/C1=C/c1ccc(C(=O)O)cc1 | 0.13% (inactive) |
| O=C(CC1(O)C(=O)Nc2ccc(Br)cc21)c1ccc2c(c1)OCO2 (stereo not drawn) | -6.14% (inactive) |
| CC(C)C(=O)Nc1c2c(nn1-c1ccc([N+](=O)[O-])cc1)CS(=O)(=O)C2 | 3.07% (inactive) |
| Cc1ccc(F)cc1NC(=O)c1c(-c2ccccc2)noc1C | -8.46% (inactive) |
| CCOc1ccc(C(=O)Nc2ccc3nc(N4CCN(CC)CC4)cc(C)c3c2)cc1 | 43.7% (inactive) |
| CCOc1[nH]n(-c2ccccc2)c(=O)c1C=Nc1ccccc1 | 19% (inactive) |
| CCOc1[nH]n(-c2ccccc2)c(=O)c1C=Nc1ccc(C)cc1 | 9.52% (inactive) |
| Cc1ccccc1-n1c(-c2ccc([N+](=O)[O-])cc2)nc2ccccc2c1=O | 2.55% (inactive) |
| COc1ccc(NC(C)=O)c(C)c1 | -2.52% (inactive) |
| c1ccc(-c2nc(-c3ccncc3)n[nH]2)nc1 | -0.34% (inactive) |
| c1ccc(-c2n[nH]c(-c3ccccn3)n2)nc1 | -3.4% (inactive) and -2.35% (inactive) |
| O=C(NCc1ccccc1F)c1cc(=O)[nH]c2ccccc12 | 1.18% (inactive) |
| Cc1ccc2nsnc2c1S(=O)(=O)N1CCOCC1 | -4.54% (inactive) |
| COc1ccc(CCNC(=O)c2ccc(CNS(=O)(=O)c3cc(C)ccc3C)cc2)cc1OC | -3.98% (inactive) |
| O=S(=O)(Nc1ccccn1)c1ccc(Br)cc1 | 10.2% (inactive) |
| Cc1c(NS(=O)(=O)c2ccc(Br)cc2)c(=O)n(-c2ccccc2)n1C | 0.05% (inactive) |
| O=C(c1cc(F)ccc1F)C1CCCN(CCCc2ccccc2)C1 (stereo not drawn) | 10.3% (inactive) |
| CC(CCc1ccccc1)NC(=O)COC(=O)C1CCC(C(C)(C)C)CC1 (stereo not drawn) | 6.62% (inactive) |
| CN1CCc2c(OCC(=O)N3CCC(Cc4ccccc4)CC3)cccc2C1=O | 5.02% (inactive) |
| Cc1cc(NC(=O)c2cccs2)n(-c2nc3ccccc3[nH]2)n1 | 57.9% (inactive) |
| Cc1cc(NC(=O)c2ccc(C)s2)n(-c2nc3ccccc3[nH]2)n1 | 56.9% (inactive) |

| Compound | inhibition |
| --- | --- |
| CCn1nnnc1SCC(=O)N1CCCCC1 | 0.5% (inactive) |
| O=C1NC(=Nc2ccccc2)SC1Cc1ccccc1 (stereo not drawn) | -10.5% (inactive) |
| O=C1N/C(=N/N=C/c2ccc(O)cc2)SC1Cc1ccccc1 (stereo not drawn) | -5.03% (inactive) |
| CCC(Sc1nc2ccc(N)cc2s1)C(=O)Nc1nccs1 (stereo not drawn) | 61% (inactive) |
| C[n+]1cnn2c1SCC1(COC1)C2 | 3.72% (inactive) |
| O=C(CNC(=O)c1ccc(Cl)cc1)c1ccccc1 | -1.27% (inactive) |
| O=C(CNC(=O)c1ccc(F)cc1)c1ccc(Cl)cc1 | 6.46% (inactive) |
| C=C(C)Cn1c(C)cc(C)c(S(=O)(=O)c2cccc(C)c2)c1=O | -7.99% (inactive) |
| CCOc1cc(CNc2ccc(Br)cc2)cc(Br)c1OCC(=O)NC(C)(C)C | -3.44% (inactive) |
| CC(=O)c1ccc(N2CCN(C(=O)c3cc4c(C)nc5ccccc5c4o3)CC2)cc1 | 4.42% (inactive) |
| Cc1nc2ccccc2c2oc(C(=O)N3CCN(c4ccc([N+](=O)[O-])cc4)CC3)cc12 | 26.2% (inactive) |
| O=C(CCS(=O)(=O)c1ccc(Cl)cc1)N1CCN(c2ccccc2F)CC1 | -3.9% (inactive) |
| COc1ccc(OC)c(CN2CCN(C(=O)CNC(=O)c3cc(C)cc(C)c3)CC2)c1 | 1.7% (inactive) |
| COc1ccc(OC)c(CN2CCN(C(=O)CCNC(=O)c3ccc(Br)cc3)CC2)c1 | -2.93% (inactive) |
| CCc1cc(C(=O)NN2C(=O)NC3(CCCCC3)C2=O)sc1C | -5.54% (inactive) |
| Cc1ccc(NC(=O)c2sc(Cl)nc2-c2ccccc2)cc1 | 1.87% (inactive) |
| O=C(NC1CCCCCC1)c1cc(S(=O)(=O)N2CCOCC2)ccc1N1CCCCC1 | -7.36% (inactive) |
| CCCCCCCNC(=O)C1(CC2CC(c3ccccc3)=NO2)CCNCC1 (stereo not drawn) | -6.2% (inactive) |
| CCCCCCCNC(=O)C1(CC2CC(c3cccc(Br)c3)=NO2)CCN(C(=O)Cc2ccc(F)cc2)CC1 (stereo not drawn) | 1.04% (inactive) |
| Cc1ccc(-n2c(SCC(=O)NCCN3C(=O)CSC3=O)nnc2-c2ccccc2)cc1 | -2.1% (inactive) |
| O=C(Nc1ccc(-c2csc(Nc3cccc(C(F)(F)F)c3)n2)cc1)c1ccccc1 | 50.9% (inactive) |
| O=C(Nc1ccc(-c2csc(Nc3ccccc3)n2)cc1)c1cccc(C(F)(F)F)c1 | 1.22% (inactive) |
| Cc1ccc(C(=O)N/N=C2\CCCc3ccccc32)c(C)c1 | -7.5% (inactive) |
| O=C(N/N=C1\CCCc2ccccc21)c1ccccc1Cl | 5.05% (inactive) |

| Compound | inhibition |
| --- | --- |
| CCOc1ccc(CN(C)C(=O)c2cccnc2OCC)cc1OC | -1.02% (inactive) |
| CCOc1ccc(C(C)NC(=O)Nc2ccc(F)cc2F)cc1 (stereo not drawn) | 6.1% (inactive) |
| Cn1c(/C=N/c2nc3ccccc3[nH]2)nc2ccccc21 | 43.9% (inactive) |
| C(=N\Nc1nc2ccccc2[nH]1)/c1ccccc1 | 33.3% (inactive) |
| CCOc1ccc(OCCNC(=O)C(NC(=O)c2c(F)cccc2F)C(C)C)cc1 (stereo not drawn) | -12.3% (inactive) |
| COc1ccc(Nc2nnc(SC(C)C(=O)NC3CC3)s2)cc1 (stereo not drawn) | -1.49% (inactive) |
| Cc1c(NC(=S)N/N=C/c2cccc(O)c2)c(=O)n(-c2ccccc2)n1C | -10.1% (inactive) |
| N=c1c2c(-c3ccccc3)c(-c3ccccc3)n(Cc3ccco3)c2ncn1CCO | 52.9% (inactive) |
| N=c1c2c(-c3ccccc3)c(-c3ccccc3)n(Cc3ccco3)c2ncn1CCCO | 16.4% (inactive) |
| O=C(Oc1ccccc1C(=S)N1CCOCC1)c1ccc([N+](=O)[O-])cc1[N+](=O)[O-] | 38.5% (inactive) |
| O=C(C1=C(O)C(=O)N(CCOCCO)C1c1cccc([N+](=O)[O-])c1)c1cccs1 (stereo not drawn) | -3.54% (inactive) |
| Cc1ccc(-c2cc(C(=O)N3CC(C)OC(C)C3)c3ccccc3n2)o1 (stereo not drawn) | -3.5% (inactive) |
| COc1ccc2nc(NC(=O)C3CSC4(C)CCC(=O)N34)sc2c1 (stereo not drawn) | 8.66% (inactive) |
| COc1ccc(C(CNC(=O)c2cccc(NS(=O)(=O)c3ccccc3)c2)N(C)C)cc1 (stereo not drawn) | -11.7% (inactive) |
| CCCCCCOC(=O)C(C#N)c1nc2ccccc2nc1N1CCCCC1 (stereo not drawn) | 6.23% (inactive) |
| CCCCCCOC(=O)C(C#N)c1nc2ccccc2nc1N1CCOCC1 (stereo not drawn) | 5.48% (inactive) |
| CCOC(=O)CC(=O)CSc1nccc(-c2cccnc2)n1 | 2.54% (inactive) |
| COc1cc(OC)cc(C(=O)NCc2ccc3c(c2)cc(C)n3C)c1 | 55.2% (inactive) |
| O=S(=O)(NC1CCCCC1N1CCN(c2ccc(F)cc2)CC1)c1ccccc1 (stereo not drawn) | 11.3% (inactive) |
| COc1ccc(-c2ccc(N(C)C)cc2)cc1[C@H]1[C@@H]2C=CCC[C@@]2(C)C(=O)N1Cc1ccccc1 | -2.81% (inactive) |
| COc1ccc(-c2ccc(C)cc2)cc1[C@H]1[C@@H]2C=CCC[C@@]2(C)C(=O)N1Cc1ccccc1 | 2.77% (inactive) |
| CC(Sc1ccc(S(=O)(=O)N2CCOCC2)cc1[N+](=O)[O-])C(=O)O (stereo not drawn) | 1.21% (inactive) |
| O=C(/C=C/c1ccccc1)N1CCC(N2CCC(C(=O)N3CCOCC3)CC2)CC1 | -6.29% (inactive) |
| CCSc1cc(N2CCOCC2)nc(-c2ccccc2)n1 | 8.27% (inactive) |

| Compound | inhibition |
| --- | --- |
| Cc1cc(C)n(-c2ccccc2[N+](=O)[O-])n1 | -3.52% (inactive) |
| O=[N+]([O-])c1ccccc1/C=N/Nc1nc(N2CCCC2)nc(N2CCCC2)n1 | 2.55% (inactive) |
| O=C(/C(=C\c1ccccc1)c1nc2ccccc2[nH]1)c1ccc(Cl)cc1 | 12.1% (inactive) |
| O=C(/C(=C/c1ccc(Cl)cc1)c1nc2ccccc2[nH]1)c1ccccc1 | 0.75% (inactive) |
| Nc1nsnc1C(=O)NCCO | -5.83% (inactive) |
| O=C1CS/C(=N/N=C/c2c[nH]c3ccccc23)N1 | 2.46% (inactive) |
| O=C(CSc1n[nH]c(-c2ccccc2)n1)N1CCOCC1 | -3.77% (inactive) |
| CCN(CC)CC(=O)NN=C(c1ccccc1)c1ccccc1 | -1.34% (inactive) |
| O=C(CN1CCCC1)NN=C(c1ccccc1)c1ccccc1 | -2.73% (inactive) |
| NC(=S)N=Nc1c(O)[nH]c2c(Br)cc(Br)cc12 | -0.35% (inactive) |
| COc1ccc(C(=O)NCC(=O)NCC(=O)OCC(=O)c2ccc(Br)cc2)cc1 | 7.79% (inactive) |
| Cc1csc(NC(=O)COCC(=O)O)c1-c1nc2ccccc2s1 | -5.81% (inactive) |
| Cc1csc(NC(=O)CSCC(=O)O)c1-c1nc2ccccc2s1 | -1.68% (inactive) |
| Cc1cc(C(=O)OCC(=O)Nc2ccc(F)cc2F)c(C)o1 | 4.91% (inactive) |
| O=C(/C=C/c1ccccc1)NC1CC2CCC1C2 (stereo not drawn) | -10.2% (inactive) |
| COc1ccc(/C=C/C(=O)NC2CC3CCC2C3)cc1 (stereo not drawn) | 14.7% (inactive) |
| Cc1c(C(=O)NC(C(C)C)C(C)C)cccc1[N+](=O)[O-] | -0.36% (inactive) |
| CC1CN(c2ccc(C(=O)c3ccccc3C(=O)O)cc2[N+](=O)[O-])CC(C)O1 (stereo not drawn) | -1.03% (inactive) |
| O=C1CCCC2=C1C(c1ccco1)Nc1ccc(C(=O)c3ccccc3)cc1N2 (stereo not drawn) | 1.55% (inactive) |
| O=C1CCCC2=C1C(c1ccccn1)Nc1ccc(C(=O)c3ccccc3)cc1N2 (stereo not drawn) | -10.7% (inactive) |
| O=C(NCc1cccnc1)c1cccc(OC2CCN(Cc3ccc(CO)o3)CC2)c1 | 3.84% (inactive) |
